A selection: hits, their analogues and other compounds. The true share with any hit is near 2.8%.
Wnt bcat act: Wnt/beta-catenin pathway activators, primary screen, cell-based, plate reader, single point. Wnt/beta-catenin reporter cell assay, activator. activation, % at 9.35 µM. hit rate 1.2% among 300,000. AID 743398, 2014; in the data active = activation above about 30%, passing the limit was not always enough; inconclusive = no clear call, values can overlap the other calls;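 note: 0% = neutral control wells and 100% = positive control wells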
esBAF inh: Bmi1 luciferase reporter increase in mESCs, primary screen, esBAF inhibitor project, mouse ES cells, Bmi1 luciferase knock-in, single point; reporter increase, % at 12.5 µM; hit rate 2% among 350,000; 24 h; 100% = twice the neutral-well signal; in the data active = activation above about 40%; inconclusive = no clear call, values can overlap the other calls;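 note: 0% = median of the plate's neutral control wells and 100% = double that signal; a rise in the Bmi1 reporter signal indicates esBAF inhibition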
FXN GAA850 act: FXN promoter activators, primary screen, cell-based, luciferase luminescence, HEK293 lucGAA850 | HEK293 lucGAA850 FXN promoter luciferase reporter, 24 h; percent of 10 µM SAHA response | AID 540364, 2011 | hit rate 0.56% among 360,000 | activation, % at 6 µM;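 active = activation above the average of all compounds screened plus 3 SD, cutoff fixed separately per campaign, cut at about 7.5% in these data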;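 note: 0% = DMSO wells and 100% = 10 µM SAHA wells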
MITF act: activators of MITF-driven TRPM1 promoter reporter, primary screen, cell-based, SK-MEL-5, luciferase, single point. SK-MEL-5 TRPM1-promoter luciferase, 24 h; % of positive control, neutral wells = 0. activation, % at 12.5 µM. hit rate 0.75% among 300,000;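 active = mean activation of at least 80% with every replicate also reaching 80%; inconclusive = mean reaches 80% but some replicate falls short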;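 note: 0% = neutral control wells and 100% = parthenolide positive control wells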
Numbers without * were called inactive.

Results for CSc1ccc(N2C(=O)NC3(CCCCC3)C2=O)cc1 ?
Wnt bcat act: 18.4; esBAF inh: 61.5*; FXN GAA850 act: 5.0; MITF act: 35.0

How did COCCCNC(=S)Nc1ccc(C)cc1 do in these assays?
Wnt bcat act: 0.1; esBAF inh: -4.0; FXN GAA850 act: -0.8; MITF act: -0.9

What do the screens show for `C[C@H]1CN([C@@H](C)CO)C(=O)Cc2cc(NC(=O)C3CCCCC3)ccc2O[C@H]1CN(C)C(=O)Nc1ccc2c(c1)OCO2`?
esBAF inh: 25.7

Results for NC(=O)Cc1c[nH]c2cccc(O)c12 ?
Wnt bcat act: 36.2*; esBAF inh: -2.2; FXN GAA850 act: -4.6

How did O=C(CSc1nnnn1C1CCCC1)c1ccc2c(c1)OCCO2 do in these assays?
Wnt bcat act: inconclusive; esBAF inh: 81.2*; FXN GAA850 act: 2.2; MITF act: 74.4

How did CC(C)(C)C1CCC(=O)N(CCSc2ccccc2)CC1 (centres undefined) do in these assays?
Wnt bcat act: 46.9*; esBAF inh: 62.4*; FXN GAA850 act: 4.0; MITF act: 96.4*

How did CC(=O)Nc1nc2cc3c(cc2s1)OCCO3 do in these assays?
Wnt bcat act: inconclusive; esBAF inh: 10.9; FXN GAA850 act: 6.5

Results for COc1ccc(S(=O)(=O)Nc2ccccc2OC)cc1NC(=O)c1cc2ccccc2oc1=O ?
FXN GAA850 act: 6.0; MITF act: 90.2*

What do the screens show for `O=C(N=C1N=C2C=CC=CN2Cc2ccccc21)c1ccc(S(=O)(=O)N2CCOCC2)cc1`?
Wnt bcat act: -0.9; FXN GAA850 act: 2.0; MITF act: 84.0*

Results for O=C1/C(=C\c2ccsc2)N2CCC1CC2 ?
Wnt bcat act: 32.7*; esBAF inh: -0.3; FXN GAA850 act: 0.4; MITF act: 2.7

How did CCc1onc(C)c1C(=O)Nc1ccc2c(c1)OCO2 do in these assays?
Wnt bcat act: 0.3; esBAF inh: 7.0; FXN GAA850 act: -1.1; MITF act: -5.9

What do the screens show for `O=C(C[C@H]1C[C@@H]2c3cc(NC(=O)Nc4ccccc4F)ccc3O[C@@H]2[C@@H](CO)O1)NCC(F)(F)F`?
esBAF inh: 5.4

What do the screens show for `O=C(CCl)c1ccc2[nH]c(=O)oc2c1`?
Wnt bcat act: 35.9*; esBAF inh: -1.1; FXN GAA850 act: 5.8; MITF act: -20.9

How did Cc1cc(C(=O)CSc2ccccc2)cc(C)c1O do in these assays?
Wnt bcat act: 11.5; esBAF inh: 68.2*; FXN GAA850 act: 3.5; MITF act: 39.4

Results for Cc1c(C(=O)Nc2cccnc2)oc2ccc(Br)cc12 ?
Wnt bcat act: 0.6; esBAF inh: 60.3*; FXN GAA850 act: 3.5

Results for COc1ccc(/C(C)=N/Nc2cccc(C(=O)O)c2)cc1OC ?
Wnt bcat act: 4.8; esBAF inh: 52.6*; FXN GAA850 act: 4.5; MITF act: 7.8

Results for COC(=O)c1ccc(NC(=S)Nc2ccccn2)cc1 ?
esBAF inh: 57.5*; FXN GAA850 act: 6.9; MITF act: 112.5*

What do the screens show for `CC(=O)c1sc(NC(=O)c2oc3ccc(F)cc3c2C)nc1C`?
Wnt bcat act: 39.4*; esBAF inh: 49.8*; FXN GAA850 act: 5.9; MITF act: 66.3

Results for CN1C(=O)C2(Oc3ccccc3C3CC(c4ccccc4)=NN32)c2ccccc21 (centres undefined) ?
esBAF inh: 95.2*; FXN GAA850 act: 1.7; MITF act: 39.6

How did O=C(CCCOc1ccc(Cl)cc1)N1CCCCCC1 do in these assays?
esBAF inh: 62.3*; FXN GAA850 act: 4.5; MITF act: 42.5

What do the screens show for `N#C/C(=C/c1cccs1)c1ccccn1`?
Wnt bcat act: 44.0*; FXN GAA850 act: 2.6; MITF act: inconclusive

What do the screens show for `COCc1nnc(NC(=O)CCc2ccc(OC)cc2)s1`?
Wnt bcat act: 0.2; esBAF inh: -13.9; FXN GAA850 act: 0.1

How did CC(C)(C)C(=O)N/C(N)=N/c1nc2ccccc2o1 do in these assays?
Wnt bcat act: 65.4*; esBAF inh: 14.8; FXN GAA850 act: 6.2; MITF act: inconclusive

What do the screens show for `Cc1noc(C)c1S(=O)(=O)N(C)C[C@@H]1Oc2c(NC(=O)c3nc4ccccc4s3)cccc2C(=O)N([C@@H](C)CO)C[C@@H]1C`?
esBAF inh: 2.0

How did Cc1ccc(NC(=O)Cc2cccs2)cc1Cl do in these assays?
Wnt bcat act: 9.2; esBAF inh: 30.1; FXN GAA850 act: 0.6; MITF act: 59.4

What do the screens show for `COc1cc2ccccc2cc1C(=O)NC1CCCC1`?
Wnt bcat act: 4.8; esBAF inh: 96.4*; FXN GAA850 act: 6.0; MITF act: 12.5

How did CCOC(=O)c1c(CN2CCC(C)CC2)n(C)c2cc(Br)c(OC)cc12 do in these assays?
Wnt bcat act: 40.4*; FXN GAA850 act: 0.3; MITF act: 9.1

Results for COCCNC(=O)C[C@H]1C[C@@H]2c3cc(NC(=O)Nc4ccccc4F)ccc3O[C@@H]2[C@H](CO)O1 ?
esBAF inh: -1.2

What do the screens show for `COc1cc(-c2nc(-c3ccccn3)no2)cc(OC)c1OC`?
esBAF inh: 50.2*; FXN GAA850 act: 3.3; MITF act: 62.7

What do the screens show for `Cc1noc(C)c1NC(=O)Nc1ccc2c(c1)C(=O)N([C@@H](C)CO)C[C@@H](C)[C@H](CN(C)C(=O)c1ccccc1)OCCCC[C@@H](C)O2`?
esBAF inh: 0.8

Results for O=c1oc2ccccc2nc1/C=C(\O)c1ccccc1 ?
Wnt bcat act: 39.9*; FXN GAA850 act: 4.5

Results for COCCCNC(=O)CSc1ccsc1[N+](=O)[O-] ?
Wnt bcat act: -1.0; FXN GAA850 act: 2.2; MITF act: 5.2

How did O=C(C1CCC1)N1CC[C@@H]2[C@H](CO)Nc3ccc(C#Cc4cccc(F)c4)cc3[C@@H]21 do in these assays?
esBAF inh: -4.1

What do the screens show for `CNC[C@@H]1Oc2ccc(NS(=O)(=O)c3cn(C)cn3)cc2CC(=O)N([C@@H](C)CO)C[C@H]1C`?
esBAF inh: -7.0

What do the screens show for `O=C(O)CC1=C(Nc2ccccc2)C(=O)N(c2ccccc2)C1c1ccc(F)cc1` (centres undefined)?
Wnt bcat act: -1.0; esBAF inh: 78.7*; FXN GAA850 act: 0.1; MITF act: 70.0

Results for CCCCCCC#Cc1ccc2c(c1)COc1c3ccccc3nn1-2 ?
Wnt bcat act: 19.0; esBAF inh: 39.7; FXN GAA850 act: 4.3; MITF act: 83.8*

Results for Cc1ccc(C)c(NC(=O)c2ccccc2NC(=O)C2CCCO2)c1 (centres undefined) ?
Wnt bcat act: 60.2*; FXN GAA850 act: 0.5; MITF act: -1.7

How did CC(O)(c1cccnc1)c1nc(-c2ccc3ccccc3c2)cs1 (centres undefined) do in these assays?
Wnt bcat act: -2.8; esBAF inh: 56.6*; FXN GAA850 act: -0.4

Results for Cc1ccc([C@H]2C[C@@H](O)[C@H](n3cc(C4CC4)nn3)CN2Cc2cccs2)cc1 ?
Wnt bcat act: -2.0; esBAF inh: 0.9; FXN GAA850 act: -3.9

What do the screens show for `O=C(O)COn1c(-c2ccc(Cl)cc2)nc2ccc(Cl)cc21`?
Wnt bcat act: 13.4; FXN GAA850 act: 5.3; MITF act: 57.2

Compound activity deposited in PubChem by several laboratories.
